Experiment [1] in a line: Cytotoxicity counterscreen for inhibitors of SARS-CoV-2 cell entry (AID 1645845). Also: nearly all actives have a fitted effect of over 50% in size. Put shortly: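 Counterscreen run in the same HEK293-ACE2 line as the pseudotyped-particle entry assay, without particles. Viability after 48 h at 37 C was read as ATP luminescence, scaled between cell-containing and cell-free wells.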
For orientation: Counterscreens check selectivity or assay interference.

A short description of experiment [2]: Primary qHTS to identify inhibitors of SARS-CoV-2 cell entry (AID 1645846). Also: nearly all actives have a fitted effect of over 45% in size. Also: potency is read from the fitted curve at half-maximal effect. The conditions noted are these: activity change, negative = inhibition: at 57.1 µM (top of the series) unless noted. Put shortly: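 Inhibition of spike-mediated entry was scored in human ACE2-transfected Expi293F cells. Particles were MLV-pseudotyped with Wuhan-Hu-1 S carrying a 19-aa C-terminal deletion; signal was luciferase after two days, scaled between spike PP and fusion-protein-free PP.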
Background: Quantitative high-throughput screening tests each substance at several concentrations.

The target in experiment [3] is Rap guanine nucleotide exchange factor 3 (Homo sapiens) (UniProt O95398). Kind of experiment: Confirmatory qHTS for antagonist of cAMP-regulated guanine nucleotide exchange factor 3 (EPAC1) (AID 1645880; active = well fitted curve in the direction sought with a large enough effect; an effect the other way counts as inactive or inconclusive;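 also: plate controls were DMSO only for no effect and full effect of the ATA control for full effect; nearly all actives have a fitted effect of over 55% in size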). Put shortly:
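Released BODIPY-GDP fluoresces less than Rap1-bound BODIPY-GDP; the signal is followed at 480/540 nm at 5-min intervals over 30 min, after 5 min at room temperature. Reactions contain 100 nM EPAC1, 250 nM RAP1B-BODIPY-GDP and 50 uM GDP; results are normalized to ATA and DMSO.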

Experiment [4] shares this target. Kind of experiment: Confirmatory qHTS for agonist of cAMP-regulated guanine nucleotide exchange factor 3 (EPAC1) (AID 1645881; active = well fitted curve in the direction sought with a large enough effect; an effect the other way counts as inactive or inconclusive;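 also: EPAC1 catalysed release of BODIPY-GDP from Rap1B seen as fluorescence loss; 100% = effect of cAMP agonist control; nearly all actives have a fitted effect of over 75% in size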).
For experiment [5], the target named is Rap guanine nucleotide exchange factor 4 (Homo sapiens) (UniProt Q8WZA2). Kind of experiment: Confirmatory qHTS for agonist of cAMP-regulated guanine nucleotide exchange factor 4 (EPAC2) (AID 1645884; active = well fitted curve in the direction sought with a large enough effect; an effect the other way counts as inactive or inconclusive;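 also: nucleotide exchange releases bodipy-GDP from Rap1 and this lowers its fluorescence; % is scaled to controls: 0 for no effect and ±100 for the full control effect; nearly all actives have a fitted effect of over 65% in size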).
Sequence of Rap guanine nucleotide exchange factor 4 (Homo sapiens) (Q8WZA2 whole entry, looked up, the tested form may be a part): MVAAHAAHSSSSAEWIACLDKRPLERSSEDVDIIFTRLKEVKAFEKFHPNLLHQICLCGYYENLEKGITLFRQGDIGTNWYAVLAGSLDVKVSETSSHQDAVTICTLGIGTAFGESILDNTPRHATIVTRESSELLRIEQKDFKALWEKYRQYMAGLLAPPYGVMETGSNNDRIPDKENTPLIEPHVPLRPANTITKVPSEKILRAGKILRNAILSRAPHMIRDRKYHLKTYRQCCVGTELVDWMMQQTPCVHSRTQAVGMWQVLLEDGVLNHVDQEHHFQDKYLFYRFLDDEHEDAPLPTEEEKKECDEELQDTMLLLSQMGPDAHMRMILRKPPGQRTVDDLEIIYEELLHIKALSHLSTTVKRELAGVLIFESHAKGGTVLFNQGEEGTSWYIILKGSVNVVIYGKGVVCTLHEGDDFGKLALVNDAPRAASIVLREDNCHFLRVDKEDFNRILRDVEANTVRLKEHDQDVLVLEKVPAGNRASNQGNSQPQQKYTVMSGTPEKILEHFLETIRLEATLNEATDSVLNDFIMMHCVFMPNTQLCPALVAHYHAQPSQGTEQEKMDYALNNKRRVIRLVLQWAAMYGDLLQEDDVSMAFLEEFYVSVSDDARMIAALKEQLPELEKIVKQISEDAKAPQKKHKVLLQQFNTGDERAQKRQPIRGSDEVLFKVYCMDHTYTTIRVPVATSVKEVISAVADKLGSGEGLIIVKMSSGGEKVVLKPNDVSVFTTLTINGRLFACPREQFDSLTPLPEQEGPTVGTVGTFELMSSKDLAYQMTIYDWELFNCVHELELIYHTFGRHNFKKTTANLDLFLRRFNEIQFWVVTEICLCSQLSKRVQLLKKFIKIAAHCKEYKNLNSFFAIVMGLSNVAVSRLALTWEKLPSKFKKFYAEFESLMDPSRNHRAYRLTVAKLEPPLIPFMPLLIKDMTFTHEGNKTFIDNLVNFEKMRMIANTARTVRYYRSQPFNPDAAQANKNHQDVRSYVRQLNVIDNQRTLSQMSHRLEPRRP
A short description of experiment [6]: Primary qHTS for inhibitors of nuclear receptor binding SET domain protein 2 (NSD2) in an isogenic RCH-ACV NSD2 p.E1099K mutant (9B) (AID 1645876; active = well fitted curve in the direction sought with a large enough effect; an effect the other way counts as inactive or inconclusive; also: nearly all actives have a fitted effect of over 70% in size; also: potency is read from the fitted curve at half-maximal effect).
Experiment [7] in a line: Primary qHTS for inhibitors of nuclear receptor binding SET domain protein 2 (NSD2) in an RCH-ACV wild type WT cells (2C) (AID 1645877; active = well fitted curve in the direction sought with a large enough effect; an effect the other way counts as inactive or inconclusive; also: nearly all actives have a fitted effect of over 70% in size; also: potency is read from the fitted curve at half-maximal effect).
Experiment [8] has as its target Rap guanine nucleotide exchange factor 4 (Homo sapiens) (UniProt Q8WZA2). Kind of experiment: Confirmatory qHTS for antagonist of cAMP-regulated guanine nucleotide exchange factor 4 (EPAC2) (AID 1645885; active = well fitted curve in the direction sought with a large enough effect; an effect the other way counts as inactive or inconclusive; also: potency is read from the fitted curve at half-maximal effect; nearly all actives have a fitted effect of over 25% in size).

SMILES strings stand for the structures. Where “and” joins values, the source holds several entries; their conditions need not be identical. Equal values may be shown once. Results filed as inconclusive are left out. Calls of active or inactive are those of the source. Unless noted, calls follow the shape of the full dose curve.

Sequence of Rap guanine nucleotide exchange factor 3 (Homo sapiens) (O95398 whole entry, looked up): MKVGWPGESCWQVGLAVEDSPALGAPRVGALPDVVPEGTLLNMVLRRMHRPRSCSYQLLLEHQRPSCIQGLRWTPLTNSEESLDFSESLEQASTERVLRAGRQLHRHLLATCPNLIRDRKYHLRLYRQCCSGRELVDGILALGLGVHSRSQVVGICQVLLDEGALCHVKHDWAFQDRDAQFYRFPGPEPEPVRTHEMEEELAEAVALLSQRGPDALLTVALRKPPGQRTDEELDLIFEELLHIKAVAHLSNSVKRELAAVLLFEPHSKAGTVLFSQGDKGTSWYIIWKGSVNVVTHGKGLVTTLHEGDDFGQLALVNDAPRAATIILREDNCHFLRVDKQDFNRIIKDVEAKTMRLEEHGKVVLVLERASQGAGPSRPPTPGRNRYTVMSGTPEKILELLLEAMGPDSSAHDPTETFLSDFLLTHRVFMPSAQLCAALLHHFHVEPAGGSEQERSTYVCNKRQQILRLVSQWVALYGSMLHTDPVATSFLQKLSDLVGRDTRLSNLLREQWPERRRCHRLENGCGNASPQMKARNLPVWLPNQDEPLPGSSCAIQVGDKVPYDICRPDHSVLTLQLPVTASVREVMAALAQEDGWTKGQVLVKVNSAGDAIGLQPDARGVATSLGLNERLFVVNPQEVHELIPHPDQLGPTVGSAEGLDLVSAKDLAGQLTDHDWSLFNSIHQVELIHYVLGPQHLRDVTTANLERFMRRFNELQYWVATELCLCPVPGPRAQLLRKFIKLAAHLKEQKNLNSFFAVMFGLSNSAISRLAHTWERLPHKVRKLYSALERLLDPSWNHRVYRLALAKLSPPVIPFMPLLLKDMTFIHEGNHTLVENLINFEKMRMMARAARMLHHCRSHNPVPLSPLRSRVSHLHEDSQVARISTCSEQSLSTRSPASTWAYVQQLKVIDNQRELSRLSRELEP

For `OC[C@H]1O[C@@H](O[C@@H]2[C@@H](CO)O[C@](O)(CO)[C@H]2O)[C@H](O)[C@@H](O)[C@H]1O`, the Potency result in experiment [1] was “inactive”. In experiment [2], the Potency result is “inactive” and the activity change, negative = inhibition is -4.13%. Turning to `CN(C)c1ccc(C(=C2C=CC(=[N+](C)C)C=C2)c2ccccc2)cc1`, the Potency in experiment [2] was 4.47 µM (active). For the molecule `CCN(CCCCOC(=O)c1ccc(OC)c(OC)c1)C(C)Cc1ccc(OC)cc1` (stereo unspecified), in experiment [1], the Potency result was “inactive”. In addition, the Potency in experiment [2] was 14.1 µM (active). Turning to `C[C@H]1C[C@H]2[C@@H]3CCC4=CC(=O)C=C[C@]4(C)[C@H]3C(=O)C[C@]2(C)[C@@]1(O)C(=O)CO`, the Potency entry in experiment [1] is “inactive”. Besides, in experiment [2], the Potency entry is “inactive” and the activity change, negative = inhibition turned out to be 4.44%. Take `COc1ccc(CCN2CCC(Nc3nc4ccccc4n3Cc3ccc(F)cc3)CC2)cc1`: the Potency in experiment [2] was 10 µM (active). `Cc1cc(C(C)(C)C)c(O)c(C)c1CC1=NCCN1`: the Potency result in experiment [1] was “inactive”. In experiment [2], the Potency entry is “inactive” and the activity change, negative = inhibition was -17.1%. As for `[O-][n+]1ccccc1SSc1cccc[n+]1[O-]`, the activity change, negative = inhibition in experiment [2] was -95.2% [at 27.1 µM]. As for `CN(C)c1ccc(C(=C2C=CC(=[N+](C)C)C=C2)c2ccc(N(C)C)cc2)cc1`, in experiment [2], the Potency was 2.24 µM (active) and 2.51 µM (active). Turning to `CN1CC(=O)N2[C@H](c3ccc4c(c3)OCO4)c3[nH]c4ccccc4c3C[C@@H]2C1=O`, the Potency entry in experiment [1] was “inactive”. In addition, in experiment [2], the Potency entry was “inactive” and the activity change, negative = inhibition is -9.6%. Turning to `Oc1c(Cl)cc(Cl)c(Cl)c1Cc1c(O)c(Cl)cc(Cl)c1Cl`, in experiment [2], the Potency was 3.16 µM (active). With `CCC(=O)O[C@]1(C(=O)CCl)[C@@H](C)C[C@H]2[C@@H]3CCC4=CC(=O)C=C[C@]4(C)[C@@]3(F)[C@@H](O)C[C@@]21C`, the Potency entry in experiment [1] and in experiment [2] was “inactive” each time. Also, the activity change, negative = inhibition in experiment [2] is -9.65%.

For `O=C(O)C(=O)Nc1cccc(-c2nn[nH]n2)c1`, in experiment [1], the Potency result is “inactive”. Also, in experiment [2], the Potency entry was “inactive” and the activity change, negative = inhibition is -0.181%. For `CC(C)(C)C(=O)C(Oc1ccc(Cl)cc1)n1ccnc1` (stereo unspecified), the Potency in experiment [2] is 20 µM (active).

For `CC(=O)OCC(=O)[C@@]12N=C(C)O[C@@H]1C[C@H]1[C@@H]3CCC4=CC(=O)C=C[C@]4(C)[C@H]3[C@@H](O)C[C@@]12C`, the Potency result in experiment [1] was “inactive”. Moreover, in experiment [2], the Potency entry is “inactive” and the activity change, negative = inhibition was -14%. For the molecule `NC(N)=NC(=O)c1nc(Cl)c(N)nc1N`, the Potency entry in experiment [1] was “inactive”. In addition, in experiment [2], the Potency entry was “inactive” and the activity change, negative = inhibition was -0.658% [at 114 µM].

With `C#C[C@]1(O)CC[C@H]2[C@@H]3[C@H](C)CC4=C(CCC(=O)C4)[C@H]3CC[C@@]21C`, in experiment [1], the Potency result is “inactive”. Besides, in experiment [2], the Potency result was “inactive” and the activity change, negative = inhibition is -14.1%. As for `Nc1ccc2cc3ccc(N)cc3nc2c1`, the Potency in experiment [2] is 7.94 µM (active). On the same count and under the same terms, under `COC(=O)C1=C(C)NC(C)=C(C(=O)OCCN2CCN(C(c3ccccc3)c3ccccc3)CC2)C1c1cccc([N+](=O)[O-])c1` (stereo unspecified) stands 17.8 µM (active).

With `CCOCC(O)COc1ccc(NC(=O)CC[S+](C)C)cc1` (stereo unspecified), the Potency entry in experiment [1] and in experiment [2] was “inactive” each time. Moreover, in experiment [2], the activity change, negative = inhibition is -2.31%. For the molecule `N=C(N)c1ccc2cc(OC(=O)c3ccc(N=C(N)N)cc3)ccc2c1`, the Potency entry in experiment [1] and in experiment [2] was “inactive” each time. Further, the activity change, negative = inhibition in experiment [2] was -3.1%. For `CN1CCN(c2cc3c(cc2F)c(=O)c(C(=O)O)cn3-c2ccc(F)cc2)CC1`, the Potency result in experiment [2] was “inactive”. On to `CC[C@H](NC(C)C)[C@H](O)c1ccc(O)c2[nH]c(=O)ccc12`, for which the Potency result in experiment [1] and in experiment [2] was “inactive” in each case. Further, in experiment [2], the activity change, negative = inhibition is 1.27%. As to `NCCc1cnc[nH]1`, the Potency entry in experiment [1] was “inactive”. Moreover, in experiment [2], the Potency entry is “inactive” and the activity change, negative = inhibition is 0.209%. As to `Clc1ccc(Nc2nnc(Cc3ccncc3)c3ccccc23)cc1`, the activity change, negative = inhibition in experiment [2] is -4.34%. Regarding `NS(=O)(=O)c1cc2c(cc1Cl)NC(CSCc1ccccc1)=NS2(=O)=O`, the activity change, negative = inhibition in experiment [2] is -3.7%. Still for that read-out and setting: under `O=C(OCC(O)CO)c1ccccc1Nc1ccnc2cc(Cl)ccc12` (stereo unspecified) stands -18.4%. With `CC[C@H]1CN2CCc3cc(OC)c(OC)cc3[C@@H]2C[C@@H]1C[C@H]1NCCc2cc(OC)c(OC)cc21`, the Potency in experiment [2] was 1.26 µM (active).

As for `O=C(O)CCC(=O)OC[C@@H](NC(=O)C(Cl)Cl)[C@H](O)c1ccc([N+](=O)[O-])cc1`, the activity change, negative = inhibition in experiment [2] was -2.41%.

Regarding `CN(C)CCC(c1ccccc1)c1ccccn1` (stereo unspecified), the activity change, negative = inhibition in experiment [2] is -4.85%. With `CC1=C(CC(=O)O)c2cc(F)ccc2/C1=C\c1ccc(S(C)=O)cc1` (stereo unspecified), in experiment [2], the Potency result is “inactive”. Still for that read-out and setting: under `NCC1CCC(C(=O)Oc2ccc(CCC(=O)O)cc2)CC1` (stereo unspecified) stands “inactive”. `CCOC(=O)Nc1ccc(NCc2ccc(F)cc2)nc1N`: the activity change, negative = inhibition in experiment [2] was -22.5%. Still for that read-out and setting: under `COc1ccccc1N1CCN(CC(O)COc2cccc3ccccc23)CC1` (stereo unspecified) stands -24.9% and -27.1%; under `N/C(=N\N=C\c1ccc(Cl)cc1)N/N=C/c1ccc(Cl)cc1`, -80.5%.

On to `O=C1C(c2[nH]c3ccccc3c2O)=Nc2ccccc21`, for which the activity change, negative = inhibition in experiment [2] is -0.955%. In the case of `O=C(Nc1ccc([N+](=O)[O-])cc1Cl)c1cc(Cl)ccc1O`, in experiment [2], the Potency was 2.51 µM (active) and 8.91 µM (active). On to `CCOC(=O)c1ccc(C#Cc2ccc3c(c2)C(C)(C)CCS3)nc1`, for which the Potency result in experiment [2] is “inactive”.

Take `NC1(c2ccc(-c3nc4ccn5c(=O)[nH]nc5c4cc3-c3ccccc3)cc2)CCC1`: the Potency in experiment [2] was 8.91 µM (active). Still for that read-out and setting: under `c1ccc(CN(CC2=NCCN2)c2ccccc2)cc1` stands “inactive”; under `Clc1ccc(C(Cn2ccnc2)OCc2c(Cl)cccc2Cl)c(Cl)c1` (stereo unspecified), 31.6 µM (active). On the same count and under the same terms, with `CC(=O)[C@H]1CC[C@H]2[C@@H]3CC=C4C[C@@H](O)CC[C@]4(C)[C@H]3CC[C@]12C` the entry was “inactive”. With `Clc1ccc(CO/N=C(\Cn2ccnc2)c2ccc(Cl)cc2Cl)c(Cl)c1`, the molecule was classed as inactive in experiment [3], in experiment [4] and in experiment [5]. Take `NC(=O)Cc1cccc(C(=O)c2ccccc2)c1N`: the Potency result in experiment [2] is “inactive”. `Nc1ccc(Cl)cc1C(=O)c1ccccc1F`: the Potency result in experiment [6] was “inactive”. For the molecule `COc1ccc(-c2cc(C(F)F)nn2-c2ccc(S(N)(=O)=O)cc2)cc1F`, the activity change, negative = inhibition in experiment [2] came to 1.11%.

For the molecule `O=c1c(-c2ccccc2)c1-c1ccccc1`, in experiment [2], the Potency is 31.6 µM (active). Take `COc1ccc(-c2nc3ccc(C4=NNC(=O)CC4C)cc3[nH]2)cc1` (stereo unspecified): the activity change, negative = inhibition in experiment [2] is -33%. Same read-out and setting: under `C[C@]12CCC(=O)C=C1[C@@H]1C[C@@H]1[C@H]1[C@@H]3[C@@H]4C[C@@H]4[C@@]4(CCC(=O)O4)[C@@]3(C)CC[C@@H]12` stands 0.82% and 2.72%; under `COc1cccc2c1C(=O)c1c(O)c3c(c(O)c1C2=O)C[C@@](O)(C(C)=O)C[C@@H]3O[C@H]1C[C@H](N)[C@H](O)[C@H](C)O1`, -92.1% and -98%. For `CC[C@H](O)C(C[C@H](C)N(C)C)(c1ccccc1)c1ccccc1`, the Potency entry in experiment [6] and in experiment [7] was “inactive” throughout. As for `CCCCCCCCCCCCCCCCCCNC(=O)OC1CCN(C(=O)OC[C@H](COC(=O)N(Cc2cccc[n+]2CC)C(=O)c2ccccc2OC)OC)CC1`, the Potency in experiment [2] was 10 µM (active). `Clc1ccc(CSC(Cn2ccnc2)c2ccc(Cl)cc2Cl)cc1` (stereo unspecified): the Potency is 5.96 µM (active) in experiment [6], 5.96 µM (active) in experiment [7] and 22.1 µM (active) in experiment [8]. Moreover, the outcome in experiment [4] and in experiment [5] was inactive.

Turning to `C1CCC(C(CC2CCCCN2)C2CCCCC2)CC1` (stereo unspecified), in experiment [2], the Potency was 12.6 µM (active) and 17.8 µM (active).

`NC(=O)c1ncn([C@@H]2O[C@H](CO)[C@@H](O)[C@H]2O)c1N`: in experiment [2], the Potency result is “inactive” and the activity change, negative = inhibition is -18.5%.

`N[C@H]1CN(c2c(F)cc3c(=O)c(C(=O)O)cn(C4C[C@@H]4F)c3c2Cl)CC12CC2` (stereo partly specified): the activity change, negative = inhibition in experiment [2] is -17.4%. Regarding `O=c1oc2c(O)c(O)cc3c(=O)oc4c(O)c(O)cc1c4c23`, in experiment [2], the Potency entry is “inactive” and the activity change, negative = inhibition was -5.97% [at 27.1 µM].

Consider `CCCCCN=C(N)N/N=C/c1c[nH]c2ccc(OC)cc12`, for which, in experiment [2], the Potency was 22.4 µM (active). Same read-out and setting: under `O=C(Oc1cccc2cccnc12)c1ccccc1` stands 8.91 µM (active); under `CN(C)CC/C=C1\c2ccccc2Sc2ccc(Cl)cc21`, 20 µM (active). `CC(C)OC(=O)C(C(=O)OC(C)C)=C1SC=CS1`: in experiment [2], the Potency result is “inactive” and the activity change, negative = inhibition is -9.44%. Regarding `CCCCc1ccc2nc(NC(=O)OC)[nH]c2c1`, the activity change, negative = inhibition in experiment [2] is -63.3%. `C[C@@H]1C[C@@H]([C@H](O)CC2CC(=O)NC(=O)C2)C(=O)[C@@H](C)C1`: the Potency was 2.51 µM (active) in experiment [2]; 211 nM (active) and 296 nM (active) in experiment [6]; 188 nM (active) and 296 nM (active) in experiment [7].

The values above are taken from PubChem BioAssay (NCATS).
